Assay [1] in a line: qHTS assay to identify small molecule agonists of the hypoxia (HIF-1) signaling pathway (AID 1224846; active means well fitted activation curve with a large enough effect in the signal ratio in the repeat runs, not every such curve was filed as active; the % refers to the signal ratio). In a few lines: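 Compounds added to ME-180 cells carrying hypoxia-response-element beta-lactamase reporter (0.5% dialyzed FBS, 5 h preplating), 17 h at 37C; agonist activity detected by CCF4-AM B/G FRET read-out.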
On the technique in general: Quantitative high-throughput screening tests each substance at several concentrations.

Assay [2] is described as follows: qHTS assay to identify small molecule agonists of H2AX - cell viability counter screen (AID 1224847; calls by dose curve; further: nearly all actives have a fitted effect of over 30% in size; further: potency means the concentration at half of the fitted maximal effect). A digest of the protocol: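 Wild-type CHO-K1 cells (10% FBS medium) were plated overnight at 37C, exposed to compounds at 15 concentrations for 3 hr at 37C (0.76% DMSO final), and viability was read as CellTiter-Glo luminescence after 30 min at room temperature.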

Assay [3] can be described thus: qHTS assay to identify small molecule antagonists of the estrogen related receptor (ERR) signaling pathway from Tox21 library (AID 1224848). Further: nearly all actives have a fitted effect of over 50% in size. Further: potency means the concentration at half of the fitted maximal effect. In a few lines:
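Tox21 10K compounds in DMSO tested for ERR pathway antagonism in NTP's ERR cell line; 18 h, 37 C exposure; ONE-Glo luminescence.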

A short description of assay [4]: qHTS assay to identify small molecule agonists of the estrogen related receptor (ERR) signaling pathway from Tox21 library (AID 1224849; calls by dose curve; further: nearly all actives have a fitted effect of over 15% in size). Conditions: ERR reporter cell line, ONE-Glo luciferase, 18 h; at 92.4 µM (top of the series) unless noted. A digest of the protocol:
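Luminescent agonist read-out (One-Glo, 30-minute room-temperature incubation) following 18-hour compound treatment at 37 C of the ERR cell line, which had been plated 6 hours before dosing.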

A short description of assay [5]: qHTS RealTime-Glo MT Cell Viability Assay in HepG2 cells - 24 hour (AID 1224867). Further: nearly all actives have a fitted effect of over 50% in size. Further: potency means the concentration at half of the fitted maximal effect. In a few lines:
(§1)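 HepG2 cells were seeded at 600 cells/well together with NanoLuc luciferase and a cell-permeant prosubstrate, preincubated 5 h at 37 C/5% CO2, then pin-dosed with compounds in DMSO. Nonlytic luminescence from viable cells was read at each time point.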

Assay [6] can be described thus: qHTS RealTime-Glo MT Cell Viability Assay in HEK293 cells - 32 hour (AID 1224868). Further: nearly all actives have a fitted effect of over 50% in size. Further: potency means the concentration at half of the fitted maximal effect. A digest of the protocol: (§2)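 HEK293 cells were seeded at 600 cells/well together with NanoLuc luciferase and cell-permeant prosubstrate, preincubated 5 h at 37 C/5% CO2, then given compound in DMSO by pintool. Luminescence from viable-cell prosubstrate reduction was read repeatedly over 40 h.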

Assay [7] in a line: A CellTox Green Cytotoxicity Assay to monitor cytotoxicity in HEK293 cells - 0 hour (AID 1224869). Further: nearly all actives have a fitted effect of over 50% in size. A digest of the protocol:
(§3)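 Fluorescence from a DNA-binding dye excluded by viable cells was measured repeatedly in the same HEK293 wells (600 cells/well) during continuous compound exposure at 37 C. Each assay gives one read point: 0, 8, 16, 24, 32 or 40 h.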

Assay [8] can be described thus: qHTS RealTime-Glo MT Cell Viability Assay in HepG2 cells - 40 hour (AID 1224870). Further: nearly all actives have a fitted effect of over 50% in size. Further: potency means the concentration at half of the fitted maximal effect. In a few lines: (§4)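 HepG2 cells mixed with RealTime-Glo MT reagents (NanoLuc plus cell-permeant prosubstrate) were seeded at 600 cells/well, incubated 5 h at 37 C/5% CO2, then pinned with compounds in DMSO; nonlytic luminescence tracked viability during 40 h treatment.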
Assay [9] in a line: A CellTox Green Cytotoxicity Assay to monitor cytotoxicity in HEK293 cells - 40 hour (AID 1224871). Further: nearly all actives have a fitted effect of over 45% in size. Further: potency means the concentration at half of the fitted maximal effect. A digest of the protocol:
as §3

Assay [10] is described as follows: qHTS RealTime-Glo MT Cell Viability Assay in HEK293 cells - 16 hour (AID 1224872). Further: nearly all actives have a fitted effect of over 50% in size. Further: potency means the concentration at half of the fitted maximal effect. In a few lines:
as §2

The nature of assay [11]: qHTS RealTime-Glo MT Cell Viability Assay in HepG2 cells - 8 hour (AID 1224873). Further: nearly all actives have a fitted effect of over 55% in size. Further: potency means the concentration at half of the fitted maximal effect. A digest of the protocol:
as §4

The nature of assay [12]: qHTS RealTime-Glo MT Cell Viability Assay in HEK293 cells - 40 hour (AID 1224874). Further: nearly all actives have a fitted effect of over 50% in size. Further: potency means the concentration at half of the fitted maximal effect. Conditions: RealTime-Glo luminescence; max response: active compounds read low. A digest of the protocol: (§5)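 Luminescence, which tracks viable cell number through reduction of the prosubstrate to a NanoLuc substrate, was read over continuous 37 C culture. Cells (600/well) were premixed with reagent and rested 5 h before 23 nL of compound in DMSO was pinned.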

Assay [13] can be described thus: A CellTox Green Cytotoxicity Assay to monitor cytotoxicity in HEK293 cells - 24 hour (AID 1224875). Further: nearly all actives have a fitted effect of over 45% in size. In a few lines: as §3
A short description of assay [14]: A CellTox Green Cytotoxicity Assay to monitor cytotoxicity in HepG2 cells - 16 hour (AID 1224876). Further: nearly all actives have a fitted effect of over 45% in size. Further: potency means the concentration at half of the fitted maximal effect. In a few lines:
(§6)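 Real-time cytotoxicity: fluorescence of a cell-impermeant cyanine dye binding DNA of dead HepG2 cells, measured repeatedly (0–40 h) during compound exposure at 37 C. Cells seeded 600/well with reagent, dosed after 5 h.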

Assay [15] can be described thus: qHTS RealTime-Glo MT Cell Viability Assay in HepG2 cells - 32 hour (AID 1224877). Further: nearly all actives have a fitted effect of over 55% in size. Further: potency means the concentration at half of the fitted maximal effect. In a few lines:
as §1

Assay [16] in a line: A CellTox Green Cytotoxicity Assay to monitor cytotoxicity in HepG2 cells - 24 hour (AID 1224878). Further: nearly all actives have a fitted effect of over 45% in size. Further: potency means the concentration at half of the fitted maximal effect. In a few lines: as §6
Assay [17] can be described thus: A CellTox Green Cytotoxicity Assay to monitor cytotoxicity in HepG2 cells - 40 hour (AID 1224879). Further: nearly all actives have a fitted effect of over 40% in size. Further: potency means the concentration at half of the fitted maximal effect. In a few lines: as §6
The nature of assay [18]: qHTS RealTime-Glo MT Cell Viability Assay in HEK293 cells - 0 hour (AID 1224880). A digest of the protocol: as §5
Assay [19] is described as follows: A CellTox Green Cytotoxicity Assay to monitor cytotoxicity in HEK293 cells - 32 hour (AID 1224881). Further: nearly all actives have a fitted effect of over 40% in size. Further: potency means the concentration at half of the fitted maximal effect. In a few lines:
as §3

The source of these data is PubChem BioAssay (Tox21).

A number with no mark means an inactive call. Results filed as inconclusive are left out. Active and inactive are the calls of the source. Unless noted, the call rests on the fitted dose curve; in most records, active means well fitted curve in the direction sought with a large enough effect in the repeat runs; inconclusive means weak or mixed curves; inactive means no such curve, though single readings can be large; an effect the other way counts as inactive or inconclusive.
On the % scale 0 is the no-effect control and ±100 the full control effect.

As for `Cn1sc(Cl)cc1=O`, the compound was called inactive in assay [1]. Besides, the Potency result in assay [2], in assay [3], in [5], in assay [6], in [7] and in assay [8] was “inactive” each time. Moreover, the Potency result in assay [9], in [10], in assay [11], in assay [13], in assay [14] and in assay [15] was “inactive” throughout. Besides, the Potency result in [16], in assay [17], in assay [18] and in assay [19] was “inactive” each time. In assay [4], the activity change, positive = activation is 1.6%. Moreover, in assay [12], the max response was -14%.
`C/C(=C\c1ccccc1)[N+](=O)[O-]`: the call in assay [1] was inactive. The Potency in assay [3] was 24.3 µM (active); in assay [8] it was 21.9 µM (active); in assay [9], 9.77 µM (active); in assay [12], 11 µM (active). Further, the activity change, positive = activation in [4] was -68.3%. In addition, the Potency result in assay [7], in [11], in assay [13], in [14] and in assay [18] was “inactive” in each case.
Consider `O=C(N[C@H](c1ccccc1)[C@@H]1CN2CCC1CC2)c1c(Cl)ccc(C(F)(F)F)c1Cl`, for which, in assay [1], the compound was called inactive. The Potency in assay [2] is 182 µM (active); in assay [3], 39.2 µM (active); in [6], 70.2 µM (active); in assay [10] it was 78.8 µM (active); in assay [12] it was 70.2 µM (active); in assay [17], 70.2 µM (active). For the same compound, the Potency in assay [19] was 78.8 µM (active). For the same compound, in [4], the activity change, positive = activation was -42.3%. Moreover, the Potency entry in assay [7], in assay [11] and in [14] was “inactive” throughout.
Turning to `IC(I)=C(I)I`, the Potency in [2] is 31.8 µM (active); in assay [3], 19.3 µM (active); in assay [5] it was 0.549 µM (active); in assay [6] it was 6.92 µM (active); in assay [8], 0.347 µM (active); in assay [9], 54.9 µM (active). For the same compound, the Potency in assay [10] is 9.77 µM (active); in [11], 1.55 µM (active); in [14], 24.5 µM (active); in assay [15] it was 0.436 µM (active); in assay [16] it was 19.5 µM (active); in assay [17], 12.3 µM (active). Besides, the activity change, positive = activation in assay [4] is -75.2%. The Potency entry in assay [7] is “inactive”.
For `ClP(Cl)(Cl)(Cl)Cl`, the outcome in [1] was inactive. For the same compound, the Potency result in [2], in assay [3], in assay [7], in assay [13] and in assay [14] was “inactive” each time. Besides, the activity change, positive = activation in [4] is 0.0891%.
Take `O=C1c2ccccc2C(=O)C1C(=O)C(c1ccccc1)c1ccccc1`: the Potency entry in [2], in assay [5], in assay [6], in assay [7], in [8] and in [10] was “inactive” in each case. In addition, the Potency entry in assay [11], in assay [13], in [14], in [15], in [16] and in assay [17] was “inactive” in each case. Moreover, the activity change, positive = activation in [4] was -7.49% [at 42.5 µM]. The max response in assay [12] was 3.22%.
As for `O=C(CBr)OCc1ccccc1`, the compound was called inactive in assay [1]. The Potency entry in assay [2], in [5], in assay [6], in [7], in assay [8] and in assay [9] was “inactive” throughout. Also, the Potency result in assay [11], in assay [13], in assay [14], in [15], in assay [16] and in assay [17] was “inactive” in each case. Further, the Potency result in [18] and in [19] was “inactive” each time.
As to `N#C/C(N)=C(/N)C#N`, the compound was classed as inactive in [1]. For the same compound, the Potency result in assay [2], in [3], in assay [5], in [6], in assay [7] and in [8] was “inactive” each time. Moreover, the Potency result in [9], in [10], in [11], in [13], in assay [14] and in assay [15] was “inactive” each time. Moreover, the Potency result in [16], in assay [17], in assay [18] and in [19] was “inactive” throughout. Also, the activity change, positive = activation in [4] is 0.178%.
